Test results from PubChem BioAssay (NCATS).
Values without a mark were called inactive. The source made the active and inactive calls. Calls follow the shape of the dose curve; as a rule, active = well fitted curve in the direction sought with a large enough effect; inactive = no such curve, though single readings can be large or run the other way.

These compounds were tested against Alpha-galactosidase (Coffea arabica) (UniProt Q42656) (assay: Counterscreen for Glucocerebrosidase Inhibitors: qHTS Assay for Coffee Bean alpha-Galactosidase at pH 5.9 (AID 998;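 also: plate controls were uninhibited enzyme for no effect and no-enzyme basal signal for full effect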)). Settings: coffee bean alpha-galactosidase enzyme assay; series mostly up to 76.9 µM; activity, negative = inhibition: at the top concentration.
Procedure, shortened: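 In 50 mM citric acid pH 5.9 with 0.005% Tween-20, coffee bean enzyme hydrolyses 80 uM 4-MU alpha-D-galactopyranoside over 20 min at RT. Activity is normalized to controls; AC50 comes from Hill-modelled concentration-response data.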

Chain of Alpha-galactosidase (Coffea arabica) (Q42656 whole entry, looked up): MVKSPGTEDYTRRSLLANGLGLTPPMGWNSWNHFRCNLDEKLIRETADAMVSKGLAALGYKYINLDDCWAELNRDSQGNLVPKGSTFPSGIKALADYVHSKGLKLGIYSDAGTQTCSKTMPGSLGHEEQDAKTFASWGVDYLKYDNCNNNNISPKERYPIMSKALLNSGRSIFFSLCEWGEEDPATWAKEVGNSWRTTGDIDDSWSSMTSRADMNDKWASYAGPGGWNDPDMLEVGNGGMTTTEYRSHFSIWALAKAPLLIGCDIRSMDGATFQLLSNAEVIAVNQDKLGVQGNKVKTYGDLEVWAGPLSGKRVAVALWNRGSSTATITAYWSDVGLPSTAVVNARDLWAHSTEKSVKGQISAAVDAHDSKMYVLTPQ

**Q.** How did the outcome turn out when C[N+](C)(C)CCCCCC[N+](C)(C)C was run?
**A.** inactive

**Q.** With CN1[C@@H]2CC[C@H]1CC(OC(c1ccccc1)c1ccccc1)C2 (stereo partly specified) as the compound, how does the “activity, negative = inhibition” value read?
**A.** -3.42%

**Q.** For COc1ccc2cc([C@H](C)C(=O)O)ccc2c1, which “activity, negative = inhibition” value is on record?
**A.** -2.03%

**Q.** With FC(F)(F)c1ccccc1-n1ccnc1 as the compound, how does the “activity, negative = inhibition” value read?
**A.** -1.38%

**Q.** For O=c1[nH]cnc2[nH]ncc12, which “activity, negative = inhibition” value is on record?
**A.** -2.17%

**Q.** With CCN(CC)CCOC(=O)c1ccc(N)cc1 as the compound, how does the “activity, negative = inhibition” value read?
**A.** 0.594%

**Q.** For Nc1ccc(S(=O)(=O)Nc2ccnn2-c2ccccc2)cc1, which “activity, negative = inhibition” value is on record?
**A.** 0.328%

**Q.** How did the “activity, negative = inhibition” value turn out when CC(=O)c1ccc(S(=O)(=O)NC(=O)NC2CCCCC2)cc1 was run?
**A.** -1.46%

**Q.** CN(C)CCOC(=O)COc1ccc(Cl)cc1 was tested. Which “activity, negative = inhibition” value did it give?
**A.** -0.36%

**Q.** With CNC[C@H](O)c1cccc(O)c1 as the compound, how does the “activity, negative = inhibition” value read?
**A.** 2.23%

**Q.** N[C@@H](COP(=O)(O)O)C(=O)O was tested. Which “activity, negative = inhibition” value did it give?
**A.** -0.521%

**Q.** Which “activity, negative = inhibition” value does the source give for Cc1scc2c1N(C(=O)CN1CCN(C)CC1)c1ccccc1NC2=O here?
**A.** -4.98%

**Q.** For CCOC(=O)c1cnc2c(cnn2CC)c1NN=C(C)C, which “activity, negative = inhibition” value is on record?
**A.** 0.507%

**Q.** How did the “activity, negative = inhibition” value turn out when Clc1cccc(Cl)c1NC1=NCCN1 was run?
**A.** 5.78%

**Q.** For NCCCNCCSP(=O)(O)O, which “activity, negative = inhibition” value is on record?
**A.** 1.7%

**Q.** With CCN1CCC[C@H]1CNC(=O)c1cc(S(N)(=O)=O)ccc1OC as the compound, how does the “activity, negative = inhibition” value read?
**A.** 1.78%

**Q.** How did the “activity, negative = inhibition” value turn out when CCN(CC)CCNC(=O)c1ccc(N)cc1 was run?
**A.** 2%

**Q.** CC(C)Cc1ccc(C(C)C(=O)O)cc1 (stereo unspecified) was tested. Which “activity, negative = inhibition” value did it give?
**A.** 3.72%

**Q.** CC(=O)O[C@H]1C(=O)[C@@]2(C)[C@H]([C@H](OC(=O)c3ccccc3)[C@]3(O)C[C@H](OC(=O)[C@H](O)[C@@H](NC(=O)c4ccccc4)c4ccccc4)C(C)=C1C3(C)C)[C@]1(OC(C)=O)CO[C@@H]1C[C@@H]2O was tested. Which “activity, negative = inhibition” value did it give?
**A.** -11.7%

**Q.** How did the “activity, negative = inhibition” value turn out when CNCCC=C1c2ccccc2CCc2ccccc21 was run?
**A.** -2.05%

**Q.** With COc1cc(NS(C)(=O)=O)ccc1Nc1c2ccccc2nc2ccccc12 as the compound, how does the “activity, negative = inhibition” value read?
**A.** 2.49%

**Q.** How did the “activity, negative = inhibition” value turn out when O=c1[nH]c(=O)n([C@H]2C[C@H](O)[C@@H](CO)O2)cc1Br was run?
**A.** -0.605%

**Q.** For CCCCCCCCCCCCCCCC(=O)NCCO, which “activity, negative = inhibition” value is on record?
**A.** -3.45%

**Q.** How did the “activity, negative = inhibition” value turn out when NC1CCN(c2cccc(Cl)n2)CC1 was run?
**A.** 0.546%

**Q.** For O=C1NCC2(CCN(CCc3ccccc3)CC2)O1, which “activity, negative = inhibition” value is on record?
**A.** -1.9%

**Q.** How did the “activity, negative = inhibition” value turn out when CCn1nc(C(=O)O)c(=O)c2cc3c(cc21)OCO3 was run?
**A.** -1.06%

**Q.** Which “activity, negative = inhibition” value does the source give for NCCCCCC(=O)O here?
**A.** -0.111%

**Q.** Which “activity, negative = inhibition” value does the source give for NC(=O)N1c2ccccc2C=Cc2ccccc21 here?
**A.** 0.439%

**Q.** O=C(O)CCCCCCCC(=O)O was tested. Which “activity, negative = inhibition” value did it give?
**A.** 0.277%

**Q.** With CN(C)C(=O)Oc1ccc[n+](C)c1 as the compound, how does the “activity, negative = inhibition” value read?
**A.** 0.057%

**Q.** C1COC(NC(C2CC2)C2CC2)=N1 was tested. Which “activity, negative = inhibition” value did it give?
**A.** 2.4%

**Q.** NCCS(=O)(=O)O was tested. Which “activity, negative = inhibition” value did it give?
**A.** 0.726%

**Q.** Which “activity, negative = inhibition” value does the source give for CCN(CC)C(=O)c1ccc(O)c(OC)c1 here?
**A.** 1.43%

**Q.** How did the “activity, negative = inhibition” value turn out when Nc1cc(=O)[nH]c(N)n1 was run?
**A.** 0.237%

**Q.** O=C(O)CN(CCN(CC(=O)O)CC(=O)O)CCN(CC(=O)O)CC(=O)O was tested. Which “activity, negative = inhibition” value did it give?
**A.** -0.432%

**Q.** With CN1C(C)(C)CCCC1(C)C as the compound, how does the “activity, negative = inhibition” value read?
**A.** 0.764%
